The text below walks through data of PubChem BioAssay.

The structures appear in SMILES notation. Results filed as inconclusive are left out. Activity calls are given as the source filed them.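 How the source made its calls, unless noted: active means GFP response, as percent of the DMSO control, above the screen-wide mean plus 3 SD, about 139; inconclusive means no response measured because the compound's own fluorescence interfered; inactive means the rest.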

Test [1] can be described thus: rapamycin-like changes in RPL19A-GFP expression – cell-based, S. cerevisiae, multiplex flow cytometry, primary screen (AID 1862; in the data active means percent of DMSO control GFP below about 86%;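 further: lower values mimic rapamycin by blocking the RPL19A rise seen in DMSO cells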). The note with it: S. cerevisiae RPL19A-GFP strain, flow cytometry fluorescence, 3 h; at 10 µM; stronger effect = lower value. Background: In flow cytometry, cells or beads pass a laser one at a time.
The nature of test [2]: TOR pathway GLN3 branch reporter MEP2-GFP changes – S. cerevisiae, multiplex flow cytometry, primary screen (AID 1867).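 Further: median GFP channel fluorescence of barcode-gated MEP2-GFP cells measured by flow cytometry.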 The note with it: S. cerevisiae MEP2-GFP strain, 3 h, at 10 µM, stronger effect = higher value, 100% means same as DMSO wells.
Test [3] in a line: TOR pathway RTG branch CIT2 reporter changes – S. cerevisiae, GFP fusion, multiplex flow cytometry, primary screen (AID 1870;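 active means percent response above a set limit, the screen-wide mean plus 3 SD, cut at about 130% in these data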;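 further: barcoded CIT2-GFP strain pooled with four other GFP strains with rapamycin as positive control; median GFP fluorescence per well over plate mean of DMSO wells so 100% = DMSO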). The settings on record: S. cerevisiae CIT2-GFP expression, 3 h, at 10 µM, stronger effect = higher value.
A short description of test [4]: TOR pathway LAP4-GFP level changes – S. cerevisiae, multiplex flow cytometry, primary screen (AID 1873;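 active means GFP signal, as percent of the solvent control, above the screen mean plus 3 SD, about 149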). The settings on record: S. cerevisiae LAP4-GFP expression, 3 h, at 10 µM, stronger effect = higher value.
The nature of test [5]: yeast AGP1-GFP level changes, GLN3 branch – cell-based, multiplex flow cytometry, S. cerevisiae, primary screen (AID 1887;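 active means GFP signal above the screen-wide mean plus 3 SD, that is over about 124.5% of the solvent control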;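 further: AGP1-GFP fusion strain of S. cerevisiae within a five-strain barcoded multiplex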). The note with it: 3 h, at 10 µM, stronger effect = higher value.
Test [6] is described as follows: reduced mouse 2C T cell binding to pMHC/ICAM-1 vesicles – MLPCN validation set, flow cytometry, LFA-1/ICAM-1 modulator project, pilot screen (AID 2523;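 active means response below a set limit, under 55% cells CD8-positive and vesicle-bound, and CD8 cells' 90th-percentile brightness under 279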;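 on vesicle binding response: mean PE anti-B7-1 fluorescence of CD8+ cells relative to row control; 100% = QL9-loaded vesicles with DMSO vehicle in the same plate row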). The note with it: 2C mouse CD8+ T cells, at 7 µM, stronger effect = lower value; double positive events: measured here: CD8+/vesicle+ event percentage.
Test [7] concerns the target Integrin beta-1 (Homo sapiens) + Integrin alpha-4 (Homo sapiens) (UniProt P13612+P05556). The experiment in a line: alpha4beta1 integrin LIBS antibody binding reduction – U937 cells, HUTS-21 mAb, flow cytometry, validation set, VLA-4 allosteric modulator project, pilot screen (AID 2674;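 active means inhibition above 50%, about 3 SD of the validation set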;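 further: antibody binding induced by the VLA-4 ligand LDV present at three times its Kd; 0% = LDV ligand with antibody and no compound and 100% = antibody without LDV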). The note with it: HUTS-21 LIBS mAb binding, at 6.7 µM, stronger effect = higher value, binding induced by LDV ligand.

A short description of test [8]: calorie-restriction mimetic ROS inhibitors, yeast – validation compound set, pilot screen (AID 2706;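 active means superoxide response below 65% of plate, a cut near 3 SD across the whole screen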;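 further: yeast exposed to compound for one week at 30 degrees C before staining; 100% = mean of all compound wells on the same plate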). The settings on record: S. cerevisiae aging, superoxide DHE fluorescence; at 10 µM; stronger effect = lower value.
The target of test [9] is Beta-adrenergic receptor kinase 1 (Homo sapiens) (UniProt P25098). The experiment in a line: GRK2 binders displacing RNA aptamer, biochemical, validation, human GRK2, bead flow cytometry (AID 488806;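 active means aptamer binding inhibition above 30%, about 3 SD of noise from non-fluorescent compounds; inactive means inhibition at or below 30%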). The note with it: bead-bound GRK2, FAM-aptamer displacement, at 10 µM, stronger effect = higher value.
Chain of Beta-adrenergic receptor kinase 1 (Homo sapiens) (P25098 whole entry, looked up): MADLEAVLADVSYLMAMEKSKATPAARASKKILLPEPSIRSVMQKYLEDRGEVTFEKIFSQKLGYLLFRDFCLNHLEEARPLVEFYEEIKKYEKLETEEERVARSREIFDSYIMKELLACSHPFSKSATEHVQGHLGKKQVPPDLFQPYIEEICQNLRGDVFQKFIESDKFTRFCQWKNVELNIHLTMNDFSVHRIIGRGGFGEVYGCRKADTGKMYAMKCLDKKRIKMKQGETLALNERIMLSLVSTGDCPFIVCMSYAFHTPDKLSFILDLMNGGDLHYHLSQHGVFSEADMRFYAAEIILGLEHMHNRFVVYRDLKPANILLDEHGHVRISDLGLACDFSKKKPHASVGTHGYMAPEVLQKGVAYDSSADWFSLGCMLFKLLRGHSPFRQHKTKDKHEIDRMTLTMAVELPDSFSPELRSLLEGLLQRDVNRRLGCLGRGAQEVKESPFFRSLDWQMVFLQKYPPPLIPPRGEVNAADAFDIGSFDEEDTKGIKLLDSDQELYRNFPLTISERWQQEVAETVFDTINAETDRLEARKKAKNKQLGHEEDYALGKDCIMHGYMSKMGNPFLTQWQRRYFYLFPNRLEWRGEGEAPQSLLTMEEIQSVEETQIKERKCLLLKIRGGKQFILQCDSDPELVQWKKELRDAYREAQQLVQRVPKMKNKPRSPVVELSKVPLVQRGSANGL
Test [10] has as its target Beta-2 adrenergic receptor (Homo sapiens) (UniProt P07550). The experiment in a line: agonist-induced loss of surface beta2AR – cell-based, FAP fluorogen, flow cytometry, validation set, pilot screen (AID 504459;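 active means percent response above 42, roughly 3 SD of non-fluorescent test compounds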;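 further: agonist-driven loss of surface beta2AR via internalization measured by FAP dye flow cytometry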). The settings on record: Am2.2-beta2AR cells, at 10 µM, stronger effect = higher value.
The target of test [11] is AP-2 complex subunit beta (Homo sapiens) (UniProt P63010). The experiment in a line: beta-arrestin/AP2 interaction blockers – biochemical, validation set, GST-AP2 beads, flow cytometry, pilot screen (AID 504541;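 active means inhibition above 54%, about 3 SD of non-fluorescent compounds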;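 further: AP2 carries R879A mutation and is captured from E. coli lysate; bead-bound FITC arrestin peptide fluorescence measuring arrestin peptide binding to AP2; 0% = DMSO wells and 100% = excess unlabeled arrestin peptide control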). The note with it: FITC arrestin peptide, at 10 µM, stronger effect = higher value, AP2 beta2 appendage fragment, R879A mutant.
Chain of AP-2 complex subunit beta (Homo sapiens) (P63010 whole entry, looked up, the tested form may be a part, one chain of several): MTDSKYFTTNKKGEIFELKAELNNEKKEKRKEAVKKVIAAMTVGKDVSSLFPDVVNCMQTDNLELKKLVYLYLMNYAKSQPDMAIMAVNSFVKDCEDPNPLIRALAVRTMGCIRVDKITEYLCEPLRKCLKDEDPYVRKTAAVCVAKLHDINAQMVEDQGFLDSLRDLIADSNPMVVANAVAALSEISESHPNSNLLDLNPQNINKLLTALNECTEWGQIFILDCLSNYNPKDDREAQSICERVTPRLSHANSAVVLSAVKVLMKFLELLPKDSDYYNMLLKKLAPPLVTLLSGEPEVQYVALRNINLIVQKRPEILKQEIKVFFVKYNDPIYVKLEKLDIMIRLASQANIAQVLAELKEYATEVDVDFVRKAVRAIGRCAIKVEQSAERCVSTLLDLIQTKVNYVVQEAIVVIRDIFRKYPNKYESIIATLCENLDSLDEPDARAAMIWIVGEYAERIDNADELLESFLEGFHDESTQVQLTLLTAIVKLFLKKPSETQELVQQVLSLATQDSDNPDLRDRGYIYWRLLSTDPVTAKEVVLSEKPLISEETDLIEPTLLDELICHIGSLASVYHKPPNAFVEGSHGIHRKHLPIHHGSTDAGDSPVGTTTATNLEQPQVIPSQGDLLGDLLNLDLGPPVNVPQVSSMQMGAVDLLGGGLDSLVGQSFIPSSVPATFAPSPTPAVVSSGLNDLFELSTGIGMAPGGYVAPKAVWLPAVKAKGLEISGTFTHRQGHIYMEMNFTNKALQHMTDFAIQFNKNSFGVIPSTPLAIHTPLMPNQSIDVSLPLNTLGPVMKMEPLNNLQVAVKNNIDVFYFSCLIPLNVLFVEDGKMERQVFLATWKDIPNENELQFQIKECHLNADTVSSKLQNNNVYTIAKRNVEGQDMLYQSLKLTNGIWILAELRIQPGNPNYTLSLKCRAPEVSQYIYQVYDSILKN
The nature of test [12]: cytosolic pH regulators acting via V-ATPase – S. cerevisiae, pHLuorin, HTS validation (AID 504600; in the data active means response above about 15%;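 further: plate controls were DMSO for no effect and reference compound for full effect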). The note with it: V-ATPase proton transport, at 10 µM, stronger effect = higher value.
The test system of test [13] is anti-desmoglein-3 scFv antibody binding to human DSG3. Nature of the test: blockers of pathogenic pemphigus antibody–desmoglein-3 binding – biochemical, validation compound set, bead-based, flow cytometry, pilot screen (AID 588368;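 active means binding below the plate cutoff, the plate median minus 3 SD, with a reading above zero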;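 further: signal is the median channel fluorescence of bead-bound GFP antibody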). The settings on record: Protein G beads, DSG3-Fc, scFv-GFP binding, at 10 µM, stronger effect = lower value.
The nature of test [14]: Nile Red efflux blockade in pump-expressing yeast – validation compound set, multiplex, phenotypic, pilot screen (AID 588506;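 active means efflux inhibition above 0.42, the validation set average plus 4 SD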;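 further: Nile Red retained in cells so higher fluorescence means more efflux inhibition; 0 = negative control wells and 1 = enniatin B 25 µM full block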). The settings on record: S. cerevisiae pump-expressing triplex, Nile Red efflux flow cytometry; at 10 µM; stronger effect = higher value; the pumps come from Candida albicans.
Test [15] has as its target ATP-binding cassette sub-family B member 6 (Homo sapiens) (UniProt Q9NP58). Nature of the test: blockers of ABCB6-driven porphyrin uptake – K562-ABCB6 cells, flow cytometry, validation set, pilot screen (AID 588550;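 active means inhibition above the screen-wide mean plus 3 SD, about 51%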;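 further: 0% = DMSO wells and 100% = benzethonium chloride 70 µM positive control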). The note with it: K562-ABCB6 porphyrin accumulation, 1 h, at 10 µM, stronger effect = higher value.
Test [16] can be described thus: AML differentiation inducers, ER-HoxA9 marrow cells – cell-based, GFP/MAC1 double positive, flow cytometry, validation set, primary screen (AID 588685;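 active means differentiation response of at least 50%, scaled between solvent and reference control, from cells with both markers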;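 further: compound exposure lasts four days before antibody staining and flow analysis; 0% = DMSO wells and 100% = 5 µM fulvestrant positive control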). The note with it: stronger effect = higher value, normalized: vehicle 0, fulvestrant 100.

Chain of ATP-binding cassette sub-family B member 6 (Homo sapiens) (Q9NP58 whole entry, looked up): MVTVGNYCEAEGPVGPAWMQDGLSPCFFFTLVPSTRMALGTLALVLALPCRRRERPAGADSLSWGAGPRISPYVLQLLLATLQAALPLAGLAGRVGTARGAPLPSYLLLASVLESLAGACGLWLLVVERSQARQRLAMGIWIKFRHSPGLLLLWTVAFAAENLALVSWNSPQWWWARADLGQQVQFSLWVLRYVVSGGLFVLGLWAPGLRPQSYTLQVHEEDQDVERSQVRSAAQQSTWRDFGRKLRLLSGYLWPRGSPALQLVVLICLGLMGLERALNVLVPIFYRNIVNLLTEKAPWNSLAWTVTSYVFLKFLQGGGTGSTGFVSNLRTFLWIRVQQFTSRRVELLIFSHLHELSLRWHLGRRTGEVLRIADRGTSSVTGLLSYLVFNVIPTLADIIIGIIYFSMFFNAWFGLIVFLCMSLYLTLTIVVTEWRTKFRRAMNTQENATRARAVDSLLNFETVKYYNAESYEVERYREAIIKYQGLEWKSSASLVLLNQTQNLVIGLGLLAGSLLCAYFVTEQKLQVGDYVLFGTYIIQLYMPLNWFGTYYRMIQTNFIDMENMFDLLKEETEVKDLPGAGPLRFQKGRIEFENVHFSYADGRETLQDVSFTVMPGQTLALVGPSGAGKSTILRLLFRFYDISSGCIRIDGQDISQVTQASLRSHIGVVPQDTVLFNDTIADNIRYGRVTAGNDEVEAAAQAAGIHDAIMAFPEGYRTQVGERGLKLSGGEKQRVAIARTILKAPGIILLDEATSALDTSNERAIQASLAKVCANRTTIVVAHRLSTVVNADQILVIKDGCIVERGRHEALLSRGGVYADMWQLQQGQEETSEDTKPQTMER
Chain of Integrin beta-1 (Homo sapiens) + Integrin alpha-4 (Homo sapiens) (P05556 whole entry, looked up): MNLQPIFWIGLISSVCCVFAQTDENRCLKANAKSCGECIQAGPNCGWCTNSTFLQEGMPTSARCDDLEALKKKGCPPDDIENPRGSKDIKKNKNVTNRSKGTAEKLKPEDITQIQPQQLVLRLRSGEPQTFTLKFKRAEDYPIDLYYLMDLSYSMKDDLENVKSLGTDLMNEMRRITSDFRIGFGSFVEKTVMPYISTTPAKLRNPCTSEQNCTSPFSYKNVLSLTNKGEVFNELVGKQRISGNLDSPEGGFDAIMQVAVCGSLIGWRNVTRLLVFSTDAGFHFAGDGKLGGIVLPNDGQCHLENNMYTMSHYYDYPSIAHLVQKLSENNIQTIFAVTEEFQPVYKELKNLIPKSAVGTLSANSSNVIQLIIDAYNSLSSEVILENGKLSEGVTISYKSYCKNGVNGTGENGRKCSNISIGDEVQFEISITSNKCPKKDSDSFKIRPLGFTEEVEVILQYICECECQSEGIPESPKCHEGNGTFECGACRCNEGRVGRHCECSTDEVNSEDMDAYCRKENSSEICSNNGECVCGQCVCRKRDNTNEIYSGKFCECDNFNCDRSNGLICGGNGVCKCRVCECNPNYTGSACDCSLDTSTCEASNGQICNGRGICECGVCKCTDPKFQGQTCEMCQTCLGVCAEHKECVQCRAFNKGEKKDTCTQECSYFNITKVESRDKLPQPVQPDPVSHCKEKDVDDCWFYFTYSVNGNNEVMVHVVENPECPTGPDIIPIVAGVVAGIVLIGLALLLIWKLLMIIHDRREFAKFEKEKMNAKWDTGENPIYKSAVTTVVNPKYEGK
Chain of Integrin beta-1 (Homo sapiens) + Integrin alpha-4 (Homo sapiens) (P13612 whole entry, looked up): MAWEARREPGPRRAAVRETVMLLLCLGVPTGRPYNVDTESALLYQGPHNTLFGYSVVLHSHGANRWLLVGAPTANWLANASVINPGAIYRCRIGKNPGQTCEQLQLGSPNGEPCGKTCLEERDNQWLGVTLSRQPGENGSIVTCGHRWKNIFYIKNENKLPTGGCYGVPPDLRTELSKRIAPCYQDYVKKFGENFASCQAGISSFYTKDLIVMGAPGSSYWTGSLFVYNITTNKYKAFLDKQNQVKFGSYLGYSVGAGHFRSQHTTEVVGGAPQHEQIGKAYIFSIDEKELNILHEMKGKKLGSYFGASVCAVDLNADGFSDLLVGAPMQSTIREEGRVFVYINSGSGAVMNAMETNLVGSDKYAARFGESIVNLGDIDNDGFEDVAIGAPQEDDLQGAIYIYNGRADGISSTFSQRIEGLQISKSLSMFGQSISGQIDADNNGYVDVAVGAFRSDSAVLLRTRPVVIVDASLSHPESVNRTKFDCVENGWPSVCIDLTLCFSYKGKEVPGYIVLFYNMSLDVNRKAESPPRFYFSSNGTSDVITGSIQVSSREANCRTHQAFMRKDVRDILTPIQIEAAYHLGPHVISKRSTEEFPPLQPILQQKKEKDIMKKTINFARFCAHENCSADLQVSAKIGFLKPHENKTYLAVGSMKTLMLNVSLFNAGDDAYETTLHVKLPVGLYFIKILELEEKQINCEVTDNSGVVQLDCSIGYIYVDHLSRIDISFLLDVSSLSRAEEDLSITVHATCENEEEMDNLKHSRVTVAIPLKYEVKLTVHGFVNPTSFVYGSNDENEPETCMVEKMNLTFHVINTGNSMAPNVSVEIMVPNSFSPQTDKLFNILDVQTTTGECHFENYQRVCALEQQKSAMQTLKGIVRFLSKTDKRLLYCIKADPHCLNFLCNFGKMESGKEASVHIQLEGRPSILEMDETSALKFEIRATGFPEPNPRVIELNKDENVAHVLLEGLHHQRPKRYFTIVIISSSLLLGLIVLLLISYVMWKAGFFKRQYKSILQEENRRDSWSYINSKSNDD
Chain of Beta-2 adrenergic receptor (Homo sapiens) (P07550 whole entry, looked up): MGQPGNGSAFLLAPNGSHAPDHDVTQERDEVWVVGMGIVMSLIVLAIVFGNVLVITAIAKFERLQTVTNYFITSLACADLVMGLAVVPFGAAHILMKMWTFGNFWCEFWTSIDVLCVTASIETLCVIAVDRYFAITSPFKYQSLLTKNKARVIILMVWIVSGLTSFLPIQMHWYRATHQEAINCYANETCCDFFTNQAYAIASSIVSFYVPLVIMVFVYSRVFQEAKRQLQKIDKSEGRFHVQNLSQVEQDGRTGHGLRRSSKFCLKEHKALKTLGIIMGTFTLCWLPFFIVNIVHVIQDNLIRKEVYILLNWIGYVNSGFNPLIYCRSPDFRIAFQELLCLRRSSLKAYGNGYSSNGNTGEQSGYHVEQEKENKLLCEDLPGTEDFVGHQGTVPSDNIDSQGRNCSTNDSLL

In general, inhibition refers to the relative decrease from the control value, in per cent. As for `CC12CN3CC(C)(CN(C1)C3c1ccc(Cl)cc1Cl)C2=O` (stereo not drawn), the percent of DMSO control GFP in test [1] is 103% (inactive). In addition, the GFP response vs DMSO in test [2] is 98.3% (inactive); in test [4], 94.7% (inactive). Further, the percent response of DMSO control in [3] is 112% (inactive). Also, the GFP response, % of DMSO in [5] was 104% (inactive). The compound further returned a double positive events in [6] of 67.5%. The vesicle binding response in test [6] is 387% (inactive). In addition, the inhibition was 5.77% (inactive) in test [7], -0.61% (inactive) in test [11] and -3% (inactive) in test [15]. Further, the superoxide response (% of plate) in test [8] was 98.9% (inactive). For the same compound, the aptamer binding inhibition in [9] is 4% (inactive). Besides, the response in [10] was -10.5% (inactive); in test [12] it was -0.6% (inactive). Further, in test [13], the binding (% of control) was 95.1% (inactive). In addition, the efflux inhibition (fraction of control) in [14] is -0.01 (inactive). Also, in [16], the differentiation response was -8.55% (inactive).
With `CN(C)CCC(c1ccc(Cl)cc1)c1ccccn1` (stereo not drawn), in [1], the percent of DMSO control GFP was 99% (inactive). In addition, the GFP response vs DMSO is 120% (inactive) in test [2] and 78.7% (inactive) in test [4]. Moreover, the percent response of DMSO control in [3] was 108% (inactive). In test [5], the GFP response, % of DMSO is 87.5% (inactive). The compound also came in with a double positive events in test [6] of 56.3%. The vesicle binding response in test [6] is 215% (inactive). In addition, the inhibition in test [7] is -7.12% (inactive); in [11], 4.35% (inactive); in test [15], 7% (inactive). The superoxide response (% of plate) in test [8] was 94% (inactive). Besides, the aptamer binding inhibition in test [9] was -7% (inactive). The response in [10] is -9.09% (inactive); in test [12] it was 18.1% (active). For the same compound, the binding (% of control) in [13] was 107% (inactive). Moreover, the efflux inhibition (fraction of control) in [14] is 0.05 (inactive). Besides, in test [16], the differentiation response was 37.7% (inactive).
Regarding `O=C(NCc1ccc(N2CCCC2=O)cc1)c1cccc(Cl)c1`, the percent of DMSO control GFP in [1] was 102% (inactive). The GFP response vs DMSO in test [2] was 101% (inactive); in test [4], 105% (inactive). In addition, the percent response of DMSO control in test [3] was 111% (inactive). The GFP response, % of DMSO in [5] was 99.4% (inactive). In test [6], this compound showed a double positive events of 57.4%. For the same compound, the vesicle binding response in test [6] was 215% (inactive). Further, the results for the inhibition in [7], in test [11] and in test [15] were -1.49% (inactive), 7.63% (inactive) and 0% (inactive), respectively. The superoxide response (% of plate) in [8] is 101% (inactive). Besides, the aptamer binding inhibition in test [9] is 1% (inactive). Besides, the response was -4.33% (inactive) in test [10] and -1.49% (inactive) in test [12]. Also, the binding (% of control) in test [13] was 106% (inactive). Further, the efflux inhibition (fraction of control) in test [14] is -0.14 (inactive). The differentiation response in [16] is -5.62% (inactive).
Take `O=c1c(-c2ccccc2)c(O)c2cccc3c2n1CCC3`: in test [1], the percent of DMSO control GFP is 99.7% (inactive). The GFP response vs DMSO is 104% (inactive) in test [2] and 132% (inactive) in [4]. In addition, the percent response of DMSO control in [3] is 95.7% (inactive). Besides, the GFP response, % of DMSO in test [5] is 103% (inactive). In test [6], this compound gave a double positive events of 61.2%. Besides, the vesicle binding response in test [6] is 186% (inactive). For the same compound, the values for the inhibition in [7], in test [11] and in test [15] were 1.44% (inactive), -7.94% (inactive) and 1% (inactive), respectively. For the same compound, the superoxide response (% of plate) in [8] was 108% (inactive). Besides, the aptamer binding inhibition in test [9] is -3% (inactive). Moreover, the response in [10] was -27.7% (inactive); in [12], 0.3% (inactive). Further, in test [13], the binding (% of control) was 101% (inactive). For the same compound, the efflux inhibition (fraction of control) in [14] is -0.09 (inactive). In addition, in [16], the differentiation response is -12.9% (inactive).
